The test system of one experiment is HEK293. The experiment can be described thus: Cytotoxic Profiling of Annotated Libraries Using Quantitative High-Throughput Screening (AID 1296008). Also: nearly all actives have a fitted effect of over 60% in size. Also: potency is read from the fitted curve at half-maximal effect. Particulars: Five cell lines viability, CellTiter-Glo ATP luminescence, 48-72 h; max response: hits give low values. Put shortly: (§1)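 Cytotoxicity was measured as CellTiter-Glo ATP luminescence, read after 10 min at room temperature. Compound treatment of the cells lasted 48 or 72 hr at 37 degrees Celsius in a qHTS format.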

Experiment [1] deals with HaCat. Described as above. Particulars: Five cell lines viability, CellTiter-Glo ATP luminescence, 48-72 h; max response: hits give low values. Summed up:
as §1

Another experiment deals with MCC-13. The experiment can be described thus: qHTS assay to identify novel small-molecules to repurpose for Merkel cell carcinoma treatment (AID 1296009). Also: nearly all actives have a fitted effect of over 60% in size. Also: potency is read from the fitted curve at half-maximal effect. To be noted: MCC and control cell lines, CellTiter-Glo viability, 72 h; series mostly up to 46 µM. Summed up:
(§2)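 After compound transfer in DMSO, plates were kept 72 hr at 37 degree celsius. Luminescent ATP signal from CellTiter-Glo served as viability measure, normalized against DMSO and no-cell controls.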

Another experiment relates to WaGa. Described as above. Particulars: MCC and control cell lines, CellTiter-Glo viability, 72 h; series mostly up to 46 µM. Summed up:
as §2

The subject of a further experiment is KB-3-1. The experiment can be described thus: Cytotoxic Profiling of Annotated Libraries Using Quantitative High-Throughput Screening (AID 1296008). Also: nearly all actives have a fitted effect of over 60% in size. Also: potency is read from the fitted curve at half-maximal effect. To be noted: Five cell lines viability, CellTiter-Glo ATP luminescence, 48-72 h; max response: hits give low values. Summed up:
as §1

A further experiment relates to MCC-26. In words: qHTS assay to identify novel small-molecules to repurpose for Merkel cell carcinoma treatment (AID 1296009). Also: nearly all actives have a fitted effect of over 60% in size. Also: potency is read from the fitted curve at half-maximal effect. Particulars: MCC and control cell lines, CellTiter-Glo viability, 72 h; series mostly up to 46 µM. Summed up: as §2
The test system of another experiment is MKL-2. Described as above. To be noted: MCC and control cell lines, CellTiter-Glo viability, 72 h; series mostly up to 46 µM. Summed up: as §2
The next experiment has as its system NIH3T3. The experiment can be described thus: Cytotoxic Profiling of Annotated Libraries Using Quantitative High-Throughput Screening (AID 1296008). Also: nearly all actives have a fitted effect of over 60% in size. Also: potency is read from the fitted curve at half-maximal effect. To be noted: Five cell lines viability, CellTiter-Glo ATP luminescence, 48-72 h; max response: hits give low values. Summed up:
as §1

The next experiment concerns MKL-1. In words: qHTS assay to identify novel small-molecules to repurpose for Merkel cell carcinoma treatment (AID 1296009). Also: nearly all actives have a fitted effect of over 60% in size. Also: potency is read from the fitted curve at half-maximal effect. Particulars: MCC and control cell lines, CellTiter-Glo viability, 72 h; series mostly up to 46 µM. Put shortly: as §2
The test system of the next experiment is UISO. The experiment is described as above. To be noted: MCC and control cell lines, CellTiter-Glo viability, 72 h; series mostly up to 46 µM. Put shortly:
as §2

Another experiment concerns CASKI. In words: Primary qHTS to identify gynecologic anti-cancer compounds using libraries of approved drugs and bioactive compounds (AID 1345084). Also: nearly all actives have a fitted effect of over 55% in size. To be noted: Gynecologic cancer cell panel viability, ATPlite luminescence, 48 h; series mostly up to 57.5 µM. Put shortly: (§3)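 Cells, 1,000 per well, were allowed to settle for 16 h at 37 C before compound addition. Five concentrations were tested for 48 h, and viability was read by ATPlite luminescence after 15 min at room temperature.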

The test system of a further experiment is C33A. Described as above. Particulars: Gynecologic cancer cell panel viability, ATPlite luminescence, 48 h; series mostly up to 57.5 µM. Summed up: as §3
Another experiment concerns HeLa. Described as above. To be noted: Gynecologic cancer cell panel viability, ATPlite luminescence, 48 h; series mostly up to 57.5 µM. Put shortly:
as §3

The test system of experiment [2] is HACAT. The experiment can be described thus: qHTS assay to identify novel small-molecules to repurpose for Merkel cell carcinoma treatment (AID 1296009). Also: nearly all actives have a fitted effect of over 60% in size. Also: potency is read from the fitted curve at half-maximal effect. Particulars: MCC and control cell lines, CellTiter-Glo viability, 72 h; at 44.8 µM (top of the series) unless noted. Put shortly:
as §2

Inconclusive results are not listed. Values without a mark were called inactive. Calls of active or inactive are those of the source. Calls follow the shape of the dose curve; as a rule, active = well fitted curve in the direction sought with a large enough effect; inconclusive = small, poorly fitted or top-dose-only effect, or another doubt; inactive = no such curve, though single readings can be large; an effect the other way counts as inactive or inconclusive.
% is scaled to controls: 0 for no effect and ±100 for the full control effect.

Take `CCCCCCCCc1ccc(CCC(N)(CO)CO)cc1`: the Potency with HEK293 was 26.4 µM (active); in the experiment with HaCat [1], 18.7 µM (active). The Potency result in the experiment on MCC-13 and with WaGa was “inactive” each time.

Regarding `NC(=NCCCCCCN=C(N)N=C(N)Nc1ccc(Cl)cc1)N=C(N)Nc1ccc(Cl)cc1`, the Potency is 13.2 µM (active) with HEK293, 8.33 µM (active) with KB-3-1 and 11.8 µM (active) in the experiment with MKL-2. The Potency result in the experiment on MCC-26 was “inactive”.

On to `COc1cc2c(cc1O)CCC1C2CC[C@@]2(C)C1CC[C@@H]2O` (stereo partly specified), for which the Potency was 1.18 µM (active) with HEK293, 3.32 µM (active) in the experiment on KB-3-1 and 4.18 µM (active) in the experiment on NIH3T3. The Potency result in the experiment with MCC-26 is “inactive”.

For the compound `C[C@H]1[C@@H](OC(=O)CCC(=O)O)O[C@@H]2O[C@@]3(C)CC[C@@H]4[C@H](C)CC[C@@H]1[C@@]24OO3`, the Potency in the experiment with HEK293 was 2.35 µM (active); in the experiment on KB-3-1, 18.7 µM (active); in the experiment on NIH3T3, 20.9 µM (active); with MKL-1, 10.5 µM (active); in the experiment on MKL-2, 5.26 µM (active); in the experiment with UISO, 4.18 µM (active). For the same compound, the Potency with WaGa is 6.62 µM (active). Further, the Potency entry in the experiment on MCC-26 and with CASKI was “inactive” each time.

With `CC[C@@]1([C@@H]2O[C@@H]([C@H]3O[C@@](O)(CO)[C@H](C)C[C@H]3C)C[C@H]2C)CC[C@H]([C@]2(C)CC[C@]3(C[C@H](O)[C@@H](C)[C@@H]([C@@H](C)[C@@H](OC)[C@H](C)C(=O)O)O3)O2)O1`, the Potency is 0.144 µM (active) in the experiment on HEK293; 0.512 µM (active) in the experiment on MKL-1; 0.204 µM (active) in the experiment with MKL-2; 0.512 µM (active) in the experiment with UISO; 0.457 µM (active) in the experiment with WaGa. Further, the Potency result in the experiment on MCC-26 is “inactive”.

Turning to `CC(C=CC1=C(C)CCCC1(C)C)=CC=CC(C)=CC(=O)Nc1ccc(O)cc1`, the Potency with HEK293 was 6.79 µM (active); with KB-3-1 it was 38.2 µM (active); in the experiment on NIH3T3 it was 48.1 µM (active); in the experiment with MKL-2, 30.3 µM (active). Further, the Potency entry in the experiment on MCC-13 and with MCC-26 was “inactive” throughout.

Consider `Cc1ccc(-n2[nH]c(C)c(N=Nc3cccc(-c4cccc(C(=O)O)c4)c3O)c2=O)cc1C`, for which, in the experiment on HaCat [1], the Potency was 21.1 µM (active). Also, the max response in the experiment on KB-3-1 is -13.9%. The Potency result in the experiment on MCC-13, with C33A, with CASKI and in the experiment with HeLa was “inactive” in each case.

With `Cc1cnn(C)c1C(=O)Nc1cc(Nc2ccc3c(C=Cc4ccccn4)n[nH]c3c2)ccc1F`, the Potency in the experiment with HEK293 is 3.72 µM (active); in the experiment with NIH3T3, 13.2 µM (active); with UISO, 16.6 µM (active).

With `CN1CCCN(C(=O)c2cccc(-c3ccc(C=C4C(=O)Nc5ccc(Cl)cc54)o3)c2)CC1`, the Potency in the experiment on HEK293 is 1.32 µM (active); in the experiment with KB-3-1 it was 23.5 µM (active); in the experiment with MKL-1 it was 5.26 µM (active); with MKL-2 it was 16.6 µM (active); in the experiment on WaGa, 16.6 µM (active). In the experiment on MCC-26, the Potency result was “inactive”.

For the compound `O=C(CCCCCCC(=O)Nc1cccnc1)NO`, the Potency was 14.8 µM (active) in the experiment with KB-3-1; 26.4 µM (active) in the experiment on MCC-13; 7.43 µM (active) in the experiment on MKL-1; 1.87 µM (active) in the experiment on MKL-2; 13.2 µM (active) in the experiment with UISO; 2.35 µM (active) in the experiment on WaGa.

As for `O=[N+]([O-])c1cn2c(n1)OC[C@@H](OCc1ccc(OC(F)(F)F)cc1)C2`, the max response was -6.53% in the experiment with KB-3-1 and -7.72% in the experiment with NIH3T3. Besides, the Potency entry in the experiment on MCC-13, with MCC-26, in the experiment with MKL-1, in the experiment on MKL-2, with UISO and with WaGa was “inactive” in each case.

For the compound `CCCNC(=O)[C@H]1O[C@H]1C(=O)N[C@H](C(=O)N1CCC[C@@H]1C(=O)OC)C(C)CC` (stereo partly specified), the Potency is 10.5 µM (active) with HEK293; 20.9 µM (active) with MCC-13; 5.26 µM (active) with MKL-1; 3.32 µM (active) in the experiment on MKL-2; 18.7 µM (active) in the experiment with UISO; 8.33 µM (active) with WaGa. Besides, the call in the experiment with HaCat [1] and with HACAT [2] was inactive.

With `C[C@]12CC[C@@H]3c4ccc(O)cc4CC[C@H]3[C@H]1CC[C@H]2O`, the results for the Potency in the experiment on HEK293 and with KB-3-1 were 20.9 µM (active) and 11.8 µM (active), respectively. Besides, the Potency entry with MCC-13, with MCC-26 and in the experiment with MKL-2 was “inactive” throughout.

For `COc1cc(C)c(Sc2cnc(NC(=O)c3ccc(CNC(C)C(C)(C)C)cc3)s2)cc1C(=O)N1CCN(C(C)=O)CC1` (stereo unspecified), the Potency is 14.8 µM (active) with HEK293; 26.4 µM (active) in the experiment with HaCat [1]; 11.8 µM (active) in the experiment on KB-3-1; 20.9 µM (active) with MKL-1; 18.7 µM (active) in the experiment on UISO; 16.6 µM (active) in the experiment on WaGa. In addition, in the experiment on MCC-13, the Potency entry is “inactive”.

On to `O=C(NC1CC1)c1cccc(-c2ccc3c(NC(=O)C4CC4)n[nH]c3c2)c1`, for which the Potency in the experiment with KB-3-1 was 4.18 µM (active). For the same compound, the Potency entry in the experiment with MKL-2 was “inactive”.

Turning to `C[N+](C)([O-])CCNc1ccc(NCC[N+](C)(C)[O-])c2c1C(=O)c1c(O)ccc(O)c1C2=O`, the Potency in the experiment on HEK293 was 5.26 µM (active); in the experiment with NIH3T3, 0.0935 µM (active). Moreover, in the experiment with HaCat [1], the max response was -8.98%.

As to `CCOC(=O)[C@H](CCc1ccccc1)N[C@@H](C)C(=O)N1[C@@H](C(=O)O)C[C@H]2CCC[C@@H]21`, the Potency in the experiment with HEK293 was 18.7 µM (active); with HaCat [1], 37.2 µM (active); with MKL-2, 14.8 µM (active). For the same compound, the Potency result with MCC-13, in the experiment on MCC-26, in the experiment with MKL-1 and in the experiment on UISO was “inactive” throughout.

In the case of `CC(C)[C@H](CO)Nc1nc(Nc2cccc(Cl)c2)c2ncn(C(C)C)c2n1`, the Potency is 16.6 µM (active) in the experiment on HaCat [1] and 10.5 µM (active) with NIH3T3. Also, in the experiment on MCC-26, the Potency entry was “inactive”.

Consider `Oc1ccc(-c2ccc(-c3cc(Nc4cccc(CNC5CC5)c4)n[nH]3)cc2)c(O)c1`, for which the Potency in the experiment on HEK293 is 1.18 µM (active); in the experiment on KB-3-1 it was 1.32 µM (active); in the experiment on MKL-1, 6.62 µM (active); in the experiment with UISO, 5.26 µM (active).

Turning to `CC(C)Oc1ccc(C(=O)N[C@H](CNC(=O)CN(C)C)Cc2ccc(-c3cn4cccc([C@H](C)O)c4n3)cc2)cc1Cl`, the Potency in the experiment with HEK293 was 0.372 µM (active); in the experiment with KB-3-1, 0.332 µM (active). Also, the Potency entry in the experiment with MCC-26, in the experiment on MKL-1 and in the experiment with MKL-2 was “inactive” in each case.

As for `COc1cc(OC)c(C=CS(=O)(=O)Cc2ccc(OC)c(NCC(=O)O)c2)c(OC)c1`, the figures for the Potency in the experiment with HEK293, with NIH3T3 and in the experiment with MKL-2 were 0.118 µM (active), 0.105 µM (active) and 0.0935 µM (active), respectively. The max response with HaCat [1] is 3.08%.

For `NC(=O)Nc1sc(-c2ccc(F)cc2)cc1C(N)=O`, the Potency in the experiment with HEK293 is 13.2 µM (active); with HaCat [1], 10.5 µM (active); with KB-3-1 it was 9.35 µM (active); with UISO, 4.69 µM (active); in the experiment on WaGa, 5.26 µM (active).

For the compound `C=CC(=O)Nc1cc(NC(=O)c2ccc(C)c(NC(=O)c3ccno3)c2)cc(C(F)(F)F)c1`, the compound was classed as inactive in the experiment on HaCat [1] and with HACAT [2]. Further, the max response in the experiment on NIH3T3 is -0.953%. In addition, the Potency entry with MCC-13 and in the experiment on MCC-26 was “inactive” throughout. Moreover, in the experiment on WaGa, the Potency is 18.7 µM (active).

For the origin of these results see PubChem BioAssay (NCATS).
